FLuc counter = inhibits or activates purified firefly luciferase, miR-21 counter-screen | purified FLuc, Km substrates, luminescence inhibition | Potency, µM (top dose mostly 57.5 µM), actives largely listed as inhibitors | actives 6.9% (n = 360,000) | P08659; note: nearly all actives have a fitted effect of over 55% in size
Target sequence (P08659 whole entry, looked up): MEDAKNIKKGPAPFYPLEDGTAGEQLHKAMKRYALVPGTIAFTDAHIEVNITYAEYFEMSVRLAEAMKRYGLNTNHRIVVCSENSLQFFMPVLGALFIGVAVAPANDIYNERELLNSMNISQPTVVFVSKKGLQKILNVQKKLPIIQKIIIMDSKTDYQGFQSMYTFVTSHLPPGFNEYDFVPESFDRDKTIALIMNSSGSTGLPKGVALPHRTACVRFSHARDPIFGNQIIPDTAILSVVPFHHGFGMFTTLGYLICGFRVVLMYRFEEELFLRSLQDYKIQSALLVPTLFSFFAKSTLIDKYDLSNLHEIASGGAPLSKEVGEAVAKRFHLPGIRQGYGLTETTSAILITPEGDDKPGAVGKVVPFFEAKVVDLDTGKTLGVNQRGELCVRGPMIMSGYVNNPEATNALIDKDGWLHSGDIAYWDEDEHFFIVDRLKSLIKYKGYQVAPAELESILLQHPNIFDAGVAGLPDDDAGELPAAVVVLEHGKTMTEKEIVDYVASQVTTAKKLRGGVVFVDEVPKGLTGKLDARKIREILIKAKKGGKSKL
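Purified P. pyralis luciferase (10nM final) with 10uM D-luciferin and 10uM ATP (Km levels) in 50mM Tris acetate pH 7.5, 10mM Mg acetate, 0.01% Tween-20, 0.05% BSA; qHTS 6-point titration, ~60 µM downward; luminescence read.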
SMN2 splice up = increases expression of the SMN2 splice variant | HEK293 SMN2-luciferase splicing reporter, luminescence, 30-36 h | Potency, µM (top dose mostly 46.1 µM), actives largely listed as activators | actives 2.8% (n = 210,000) | AID 1458; note: nearly all actives have a fitted effect of over 55% in size
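qHTS luciferase splicing reporter: luminescence rises when SMN2 exon 7 is included in transfected HEK293 cells. Compound exposure lasted 30-36 h at 37C, with 4.5 mM final sodium butyrate as control, followed by a ONE-Glo read.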
NPC1 promoter act = activates the NPC1 promoter | Huh7 NPC1 promoter luciferase reporter, 24 h | Potency, µM (top dose mostly 9.22 µM), hits mostly activators | actives 2.4% (n = 320,000) | AID 485313; note: nearly all actives have a fitted effect of over 60% in size
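Huh7 cells stably carrying NPC1 promoter–luciferase, plated in Opti-MEM with 10% FBS for 2 h, were exposed to compound in DMSO for 24 h at 37 °C; luciferase reagent was added for 10 min and luminescence read.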
ELG1 genotox = genotoxicity induction in ELG1-luciferase HEK293T cells | HEK293T ELG1-luciferase reporter, luminescence, 16 h | Potency, µM (series often up to 46 µM), actives largely listed as activators | actives 1.3% (n = 330,000) | AID 504466; note: nearly all actives have a fitted effect of over 60% in size
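Genotoxic stress is detected as increased luminescence from luciferase-tagged ELG1 in HEK293T cells, measured with ONE-Glo after a 16 hr treatment at 37 °C.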
ELG1 DNA repair = blocks ELG1-dependent DNA repair in HEK293T cells; HEK293T ELG1-luciferase reporter, luminescence, 16 h; DNA damage induced by 5-fluorouridine; Potency, µM (series often up to 46.1 µM), hits mostly inhibitors; actives 2.3% (n = 330,000); AID 504467; note: nearly all actives have a fitted effect of over 55% in size
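Reporter activity after DNA damage by 5-fluorouridine is monitored. Compound-treated cells incubate 16 hr at 37 °C, then ONE-Glo is added for 30 min before luminescence reading.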
Rab9 prom act = activates the Rab9 promoter; AID 485297; Huh7 Rab9 promoter-luciferase reporter, luminescence, 24 h; actives 2.8% (n = 320,000); Potency, µM (top dose mostly 9.22 µM), actives largely listed as activators; note: nearly all actives have a fitted effect of over 60% in size
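Quantitative HTS format; Huh7 Rab9-luciferase reporter cells (1500/well) receive compound 2 h post-plating, incubate 24 h at 37 °C, then get luciferase reagent for 10 min before luminescence reading.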
A number is an active result; - = inactive; ? = inconclusive; . = not tested or not shown; [ ] = remark or other dose. Shown are actives, neighbours in structure and some others; about 9.2% of the full set was active somewhere. Calls come from the whole dose curve; as a rule, active = well fitted curve in the direction sought with a large enough effect; inconclusive = small, poorly fitted or top-dose-only effect, or another doubt; inactive = no such curve, though single readings can be large; an effect the other way counts as inactive or inconclusive.

SMILES	FLuc counter	SMN2 splice up	NPC1 promoter act	ELG1 genotox	ELG1 DNA repair	Rab9 prom act
O=C(CSCc1ccc(F)cc1)Nc1nc2c(s1)CCCC2	-	-	-	-	-	-
COc1ccc(Oc2nnc(C)c3ccccc23)cc1	12µM	?	2.51µM	?	?	3.98µM
COc1cc(C(=O)Nc2nc3ccccc3[nH]2)cc(OC)c1OC	?	-	-	-	?	-
Cc1cccc(C(=O)Nc2ccccc2OCc2cc(=O)n3ccccc3n2)c1	-	.	.	.	.	.
Cc1ccnc(NC(=O)C2(c3cccs3)CCOCC2)c1	-	-	-	-	-	-
Cc1ccc(N(C(=O)CNC(=O)c2ccco2)C(C(=O)NC2CCCCC2)c2cccnc2)cc1C (stereo not given)	-	.	-	-	-	-
O=C(/C=C/c1ccc2c(c1)OCO2)N1CCN(c2n[nH]c(=O)[nH]c2=O)CC1	21.3µM	.	-	-	-	-
CC(C)=N/N=C1/NC(=O)C(CC(=O)Nc2cc(Cl)ccc2C)S1 (stereo not given)	-	.	-	-	-	-
CC(C)(C)Nc1nc(Cl)nc(Nc2ccccc2)n1	7.6µM	.	?	?	?	?
COC(=O)c1ccc(C(NC(=O)OCc2ccccc2)/C(=C/[C@@H](C)C(=O)NCc2ccc(-c3ccccc3)cc2)c2cccnc2)cc1 (stereo not given in full)	.	-	.	.	.	.
O=C(CSc1nnc2[nH]c(=O)cc(-c3ccccc3)n12)Nc1ccc(F)cc1F	1.9µM	.	.	.	.	.
O=C1c2ccccc2CCC12N=NCC2c1ccccc1 (stereo not given)	17µM	-	-	-	?	-
CCCc1nn2c(=O)cc(CSCC(=O)Nc3ccc(C)cc3)nc2s1	-	.	-	-	-	-
Cn1c(N2CCN(c3ccccn3)CC2)nc2c1c(=O)n(Cc1ccc(Cl)cc1)c(=O)n2C	-	-	-	-	16.4µM	-
N/C(=N\OC(=O)c1cccc(Cl)c1)c1ccccn1	0.601µM	14.1µM	3.16µM	?	?	3.16µM
O=S(=O)(Nc1cccc(-c2ccc(N3CCCCCC3)nn2)c1)c1cccc(F)c1	2.4µM	.	3.2µM	?	?	3.2µM
O=C(COC(=O)c1ccco1)Nc1ccc2c(c1)OCO2	?	-	-	-	-	-
CNC(=O)CCc1nc(-c2ccc(C(C)(C)C)cc2)no1	4.78µM	-	?	-	?	-
CCOc1ccc(-c2noc(CCC(=O)NC)n2)cc1OCC	-	.	-	-	-	-
COc1ccc(NC(=O)CN(C)C(=O)c2cccc(NS(=O)(=O)c3ccc(Br)cc3)c2)cc1	-	.	-	-	-	-
COc1ccc(CNC(=O)c2cccs2)cc1	-	-	-	-	-	-
Cc1nc(SCc2nc3cc(Cl)c(F)cc3[nH]2)c2oc3ccccc3c2n1	.	.	.	-	?	.
COCc1ccc(C(=O)N(C)CC2CCCN(CCc3ccc(OC)cc3)C2)o1 (stereo not given)	16.9µM	.	?	?	?	?
Cc1ccc(C)c(OCCCCn2cnc3ccccc3c2=O)c1	-	.	-	-	?	-
COC(=O)[C@@H](NC(=O)O[C@@H]1C(=O)c2cc(OC)ccc2O[C@H]1c1cccc(OC)c1)C(C)C	.	-	.	.	.	.
SMILES	FLuc counter	SMN2 splice up	NPC1 promoter act	ELG1 genotox	ELG1 DNA repair	Rab9 prom act
C=CCc1c(C)nc2nc(SCC(=O)Nc3ccccc3CC)nn2c1C	-	.	.	.	.	.
Nc1c(C(=O)c2ccc(Br)s2)oc2ccccc12	7.6µM	?	?	?	?	?
O=C(Cc1cccs1)Nc1nc(-c2ccccc2)cs1	15µM	-	-	-	-	-
Cc1ccc(/C=C/C(=O)c2ccc(N3CCOCC3)cc2)s1	0.34µM	22µM	?	-	?	?
Cc1ccc(NC(=O)C(=O)Nc2ccc(C)cn2)nc1	-	-	-	?	?	?
COC(=O)CCC(=O)OC1(C)C(=O)C=C2C=C(C3CC3)N(c3ccc(OC)cc3)C=C2C1=O (stereo not given)	.	-[9.22 µM]	.	.	.	.
Cc1ccc(C(=O)Nc2ccc3c(c2)OCO3)cc1Cl	2.4µM	.	0.89µM	4.6µM	?	2.5µM
CC1CCN(C2=NC(=O)/C(=C/c3cn(-c4ccccc4)nc3-c3cccc(S(=O)(=O)N(C)C)c3)S2)CC1	2.7µM	-	-	-	5.2µM	?
CC(=O)c1ccc(NC(=O)COc2ccccc2C(=O)Nc2ccccc2)cc1	?	.	-	-	?	-
CCOc1ccc2nc(N3CCC(C(=O)N4CCN(c5ccccn5)CC4)CC3)sc2c1	11µM	-	-	7.3µM	12µM	-
CN(C)c1ccc(C(C#N)c2ccccc2)nn1 (stereo not given)	-	-	3.16µM	-	?	1.41µM
CCn1cc(C(=O)OCC(=O)Nc2c(C)cccc2C)c(=O)c2ccc(C)nc21	-	-	-	-	-	-
COC(=O)c1ccc(NC(=O)Cc2ccccc2)cc1	15µM	-	4µM	?	?	2.5µM
CCOC(=O)Cc1cc(=O)[nH]c(/N=C(\N)Nc2ccc(C)c(C)c2)n1	-	.	-	-	-	-
CC1(C)Cc2c(sc3nc4n(c(=O)c23)CCC4)CO1	-	-	-	-	-	-
O=C(NNc1nc(-c2ccc(Br)cc2)cs1)c1ccco1	8.5µM	-	-	?	?	?
Nc1ccc2c(c1)C(=O)c1ccccc1C2=O	13µM	16µM	?	?	?	4µM
CCc1cccc2c(C(=O)COC(=O)c3nccnc3N)c[nH]c12	15µM	.	-	?	?	?
CCCCN(C)CCC(=O)Nc1ccc2c(c1)CCC2	-	.	-	-	15µM	-
Oc1ccc(-c2n[nH]c(=S)n2-c2ccc3c(c2)OCCO3)c(O)c1	?	-	-	-	3.7µM	-
O=C(NCc1cccnc1)/C(=C/c1ccc(-c2cccc(Cl)c2)o1)S(=O)(=O)c1ccccc1	-	-	-	-	?	-
COc1ccccc1NC(=O)c1cc(-c2cc(OC)c(OC)c(OC)c2)nc2ccccc12	-	.	-	-	?	-
Cc1cc(C2=NNC(=NCc3ccccc3)SC2)c(C)n1-c1c(C)n(C)n(-c2ccccc2)c1=O	-	-	-	-	-	-
CN(Cc1ccccc1)Cc1c(O)ccc2ccccc12	26.9µM	.	-	-	-	-
CCC1(C)Cc2c(sc(NC(=S)NC(=O)c3ccccc3)c2C#N)CO1 (stereo not given)	6µM	-	-	-	?	-
SMILES	FLuc counter	SMN2 splice up	NPC1 promoter act	ELG1 genotox	ELG1 DNA repair	Rab9 prom act
O=S(=O)(O)c1ccc2cc(N=Nc3cc(S(=O)(=O)O)c4cccnc4c3O)ccc2c1	.	-[9.22 µM]	.	.	.	.
O=C(COc1ccc(F)cc1Br)NCc1nnc2ccccn12	.	.	.	-	-	.
CCOC(=O)CC(=O)COc1nc2cc3c(nc2o1)CCCC3	13µM	.	-	?	?	-
O=C(Nc1ccc(S(=O)(=O)N2CCCC2)cc1)c1ccc2c(=O)n3c(nc2c1)CCCCC3	-	-	-	-	10µM	-
CN(C)c1ccc(/C=C/C(=O)c2cccc(Br)c2)cc1	3µM	-	-	-	-	-
CN(Cc1ccccc1)C(=O)c1ccc2c(c1)N(Cc1ccccc1F)C(=O)c1ccccc1S2(=O)=O	-	-	.	.	.	.
CCn1c(SCC#N)nc2ccccc2c1=O	-	.	-	-	-	?

Source: PubChem BioAssay (National Center for Advancing Translational Sciences (NCATS))
